Assay outcomes from PubChem BioAssay.
An excerpt weighted towards active compounds, which were near 21% of everything screened.
CYP2C9 inhib = blockers of cytochrome P450 2C9 activity – biochemical, luminescence, ADME assay, primary screen | P11712 | CYP2C9 Supersomes, luciferin-H conversion | inhibition, % at 5 µM | 96,000 tested, 20% active | AID 777, 2007;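 active = blocking of liver enzyme CYP2C9 beyond about 50% at 5 µM, limit read from the data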
Target sequence (P11712 whole entry, looked up): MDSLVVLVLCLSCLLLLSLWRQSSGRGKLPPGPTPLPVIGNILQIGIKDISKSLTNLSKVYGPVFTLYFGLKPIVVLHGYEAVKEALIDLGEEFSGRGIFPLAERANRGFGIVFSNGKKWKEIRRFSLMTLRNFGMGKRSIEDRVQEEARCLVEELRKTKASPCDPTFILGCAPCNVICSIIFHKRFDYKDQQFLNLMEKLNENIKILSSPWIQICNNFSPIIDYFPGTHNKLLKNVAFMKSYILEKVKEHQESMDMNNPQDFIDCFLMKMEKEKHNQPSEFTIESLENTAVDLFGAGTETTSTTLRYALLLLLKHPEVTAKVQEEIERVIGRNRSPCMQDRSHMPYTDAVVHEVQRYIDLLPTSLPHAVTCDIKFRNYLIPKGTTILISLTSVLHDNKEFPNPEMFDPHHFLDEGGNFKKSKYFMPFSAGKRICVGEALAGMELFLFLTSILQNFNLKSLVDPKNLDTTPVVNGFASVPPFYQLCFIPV
CYP2C9 activ = human CYP2C9 activators, primary screen, biochemical, luminescence | recombinant CYP2C9, luciferin-H conversion; hits give high values; factor 1 = untreated enzyme, 0 = blocked | activation factor at 5 µM | 96,000 tested, 1.4% active | AID 1024, 2008;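 active = activation factor of 2 or more for CYP2C9 at a 5 µM dose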
MRP1 act = H69AR viability gain despite doxorubicin, primary screen, MRP-1 activator project, H69AR cells, CellTiter-Glo; 140,000 tested, 0.61% active; AID 799, 2007; viability rescue; viability increase, % at 10 µM;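 active = viability gain under doxorubicin at or above a set limit, the compound median plus 3 SD, cut at about 4.7% in these data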;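 also: MRP-1 overexpressing cells given doxorubicin 25 µM after compound pretreatment; 18-22 h compound pretreatment then 72 h with doxorubicin before readout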
CYP2C19 inh = blockers of cytochrome P450 2C19 activity – biochemical, luminescence, ADME assay, primary screen. P33261. CYP2C19 Supersomes, luciferin-H EGE luminescence, 30 min. inhibition, % at 5 µM. 96,000 tested, 21% active. AID 778, 2007;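 active = CYP2C19 inhibition above a set limit at 5 µM in the primary screen, cut at about 50% in these data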
CYP2C19 activ = human CYP2C19 activators, primary screen, biochemical, luminescence; Cytochrome P450 2C19 (Homo sapiens), P33261; recombinant CYP2C19, luciferin-H EGE luminescence; hits give high values; 0 = fully inhibited enzyme, 1 = untreated enzyme; activation factor at 5 µM; 96,000 tested, under 10 active; AID 1025, 2008;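 active = activation factor of at least 2 at 5 µM in the primary screen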
MRP resist rev = reversal of MRP1-mediated doxorubicin resistance, primary screen, H69AR cells, doxorubicin co-treatment; H69AR cells + 2 uM doxorubicin, CellTiter-Glo, 72 h; differential viability (reversal), % at 10 µM; 85,000 tested, 0.04% active; AID 602, 2007;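 active = viability drop by adding the cancer drug above about 55%, with treated viability meeting a 40% cutoff, limit read from the data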;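 also: larger differential means the compound sensitizes cells more to doxorubicin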
Of the large screens only hits and unclear results are named; the others gave an inactive call.

O=C(NNC(=O)c1ccccc1Br)c1ccc(SCC2CCCO2)c([N+](=O)[O-])c1 (configuration not stated)	CYP2C9 inhib 62
O=S(=O)(c1ccc(S(=O)(=O)N2CCN(Cc3ccccc3)CC2)cc1)N1CCOCC1	none
COC(=O)C1=C(CSc2nc3ccccc3o2)NC(=O)NC1c1cc(C)ccc1C (configuration not stated)	CYP2C9 inhib 78, CYP2C19 inh 77
O=[N+]([O-])C(=C1Nc2ccccc2N1)/C(Cl)=C(/Cl)Br	none (no result: CYP2C9 inhib, CYP2C9 activ, CYP2C19 inh, CYP2C19 activ, MRP resist rev)
CCC1(C)C(Nc2c(C)cccc2C)=NC(=S)N1c1ccc(NC(C)=O)cc1 (configuration not stated)	none (no result: CYP2C9 inhib, CYP2C9 activ, CYP2C19 inh, CYP2C19 activ, MRP resist rev)
Cc1nc2ccc(C(=O)OCc3ccccc3Br)cc2nc1C	none (no result: MRP resist rev)
CCOc1ccccc1N1CC(O)=C(c2nc3ccccc3s2)C1=N	CYP2C9 inhib 58, CYP2C19 inh 59
Cc1ccc(S(=O)(=O)CC(=O)N(C)C)cc1	none (no result: CYP2C9 inhib, CYP2C9 activ, CYP2C19 inh, CYP2C19 activ)
Cc1[nH]nc(SCC(=O)N2CCCCC2)c1[N+](=O)[O-]	CYP2C19 inh 64.6
CC1CCN(c2nnc(-c3cccs3)c3ccccc23)CC1	none (no result: CYP2C9 inhib, CYP2C9 activ, CYP2C19 inh, CYP2C19 activ, MRP resist rev)
Cn1c(C(=O)Nc2ccc3c(c2)OCO3)cc2c(=O)n(C)c3ccccc3c21	none
COc1ccc(C(=O)N/N=C(/C)c2cccc(NC(=O)C(F)(F)F)c2)cc1	none (no result: CYP2C9 inhib, CYP2C9 activ, CYP2C19 inh, CYP2C19 activ, MRP resist rev)
Fc1cccc(CSc2nc3ccncc3[nH]2)c1	none (no result: CYP2C9 inhib, CYP2C9 activ, CYP2C19 inh, CYP2C19 activ)
Cc1cccc(C)c1OCC(=O)Nn1c(C)nc2ccccc2c1=O	CYP2C9 inhib 64
N#Cc1c(N)nc(SCC(=O)NCc2ccc3c(c2)OCO3)c(C#N)c1-c1cccs1	CYP2C9 inhib 74
C/C(N)=C(/C#N)C(=O)CN1CCCCC1	none
CCOC(=O)N1CCC(=NNC(=O)COc2cccc(C)c2)CC1	none (no result: CYP2C9 inhib, CYP2C9 activ, CYP2C19 inh, CYP2C19 activ, MRP resist rev)
Cc1cc(C)nc(N2CCC(CNC(=O)CCc3ccccc3)CC2)n1	none
COc1ccc(NC(C)C(=O)Nc2ccc(C#N)cc2)cc1Cl (configuration not stated)	CYP2C9 inhib 98, CYP2C19 inh 100 (no result: MRP resist rev)
CCc1ccc2c(CN3CCc4cc(OC)c(OC)cc4C3)cc(=O)oc2c1	none (no result: CYP2C9 inhib, CYP2C9 activ, CYP2C19 inh, CYP2C19 activ, MRP resist rev)
CCCOc1ccc(S(=O)(=O)NCCCN2CCOCC2)c2ccccc12	CYP2C19 inh 99
Nc1nc(CSCc2ccccc2)nc(N2CCOCC2)n1	CYP2C19 inh 92
COc1ccc(C2SCC(=O)N2c2c(C)n(C)n(-c3ccccc3)c2=O)c(OC)c1 (configuration not stated)	CYP2C19 inh 55
CCCCS(=O)(=O)NC1=NCN(Cc2ccco2)CN1	none
Cc1cccc2c1NC(C)CC2C (configuration not stated)	none
CC(C)CO/C(=N/S(=O)(=O)c1ccccc1)c1ccccc1	CYP2C9 inhib 78, CYP2C19 inh 76
C=CCNC(=O)CN(c1ccc(OC)cc1OC)S(C)(=O)=O	none
O=C(NCCCN1CCCC1)C1CCN(C(=O)c2cc3sccc3n2Cc2ccc(F)cc2)CC1	none
CCN(CC(=O)Nc1ccccc1C(=O)OC)S(=O)(=O)c1ccc(OC)cc1	CYP2C19 inh 64.7
O=C(COC(=O)c1ccc(Sc2ccccc2)c([N+](=O)[O-])c1)NC1CCS(=O)(=O)C1 (configuration not stated)	none (no result: CYP2C9 inhib, CYP2C9 activ, CYP2C19 inh, CYP2C19 activ, MRP resist rev)
S=C1NC(c2ccccc2)N2C(=S)NC(c3ccccc3)N12 (configuration not stated)	CYP2C9 inhib 78, CYP2C19 inh 94
COc1ccc(C2C(C#N)=C(/N=C/N3CCN(C)CC3)OC3=C2C(=O)CC(C)(C)C3)cc1OC (configuration not stated)	none
O=C(c1cccs1)N(CC1CCCO1)c1nc(-c2ccccc2)cs1 (configuration not stated)	CYP2C9 inhib 89, CYP2C19 inh 95
COc1ccccc1NC(=O)c1csc2c1CCCC2	CYP2C9 activ 2.4 (no result: MRP resist rev)
O=C(Oc1ccccc1)c1ccc(-n2cnnn2)cc1	CYP2C19 inh 69.0
CC1CC(=O)Nc2ccccc2N1S(=O)(=O)c1ccccc1 (configuration not stated)	none (no result: MRP resist rev)
CC(=O)Nc1ccc(S(=O)(=O)NCCC(=O)OCCN2C(=O)c3ccccc3C2=O)cc1	CYP2C9 inhib 93.1, CYP2C19 inh 69.8
O=C(Nc1ccc2c(c1)N(Cc1ccccc1)C(=O)c1ccccc1S2)NC1CC1	CYP2C9 inhib 76, CYP2C19 inh 87
C=CCn1c(SCC(=O)Nc2cc(C)on2)nc2sc(CC)cc2c1=O	CYP2C9 inhib 72 (no result: MRP resist rev)
O=C(C1CCCN(CCCc2ccccc2)C1)N1CCCCCC1 (configuration not stated)	none (no result: CYP2C9 inhib, CYP2C9 activ, CYP2C19 inh, CYP2C19 activ, MRP resist rev)
Cc1ccc(NC(=O)c2ccc(CSc3nccc(C)n3)cc2)cc1	CYP2C9 inhib 64 (no result: MRP resist rev)
Cc1nnc(NC(=O)c2c(-c3ccccc3)noc2C)s1	none
CC1CCCC(NS(=O)(=O)c2ccc3c(c2)OCCO3)C1C (configuration not stated)	CYP2C9 inhib 61.3, CYP2C19 inh 97.0
CCC(C)(C)n1nnnc1C(c1cccnc1)N1CCN(c2cccc(C(F)(F)F)c2)CC1 (configuration not stated)	CYP2C9 inhib 57.9, CYP2C19 inh 80.5
COC(=O)C/C=C/[C@@H](C)[C@@H](/C=N/OCC[C@@H]1C=C[C@H](OC(C)=O)[C@@H](COC(C)=O)O1)NS(=O)(=O)c1ccc(C)cc1	none (no result: CYP2C9 inhib, CYP2C9 activ, CYP2C19 inh, CYP2C19 activ, MRP resist rev)
O=c1c2ccccc2c(C=NCCc2ccccc2)c(O)n1Cc1ccccc1	CYP2C9 inhib 77
CCOC(=O)c1cc(-c2ccc(/C=N\n3cnnc3)o2)ccc1Cl	CYP2C9 inhib 66
CSCCC(NS(=O)(=O)c1cccs1)C(=O)NCc1ccc(C)cc1 (configuration not stated)	none (no result: CYP2C9 inhib, CYP2C9 activ, CYP2C19 inh, CYP2C19 activ, MRP resist rev)
CCCCN1C(=O)C(CC(=O)NCC)SC1=Nc1ccccc1 (configuration not stated)	none (no result: CYP2C9 inhib, CYP2C9 activ, CYP2C19 inh, CYP2C19 activ)
Cc1c(Cl)c(C(=O)NC2C3CC4CC(C3)CC2C4)nn1C (configuration not stated)	none (no result: CYP2C9 inhib, CYP2C9 activ, CYP2C19 inh, CYP2C19 activ)
COc1ccc(Nc2nnc(-c3ccc(N4CCOCC4)c([N+](=O)[O-])c3)c3ccccc23)cc1	CYP2C9 inhib 53.4 (no result: MRP resist rev)
COC(=O)CSc1nc(N)c2c3c(sc2n1)CCCC3	CYP2C9 inhib 65.4, CYP2C19 inh 86.0
N#Cc1cccc(NC(=O)CN2NS(=O)(=O)c3ccccc3C2=O)c1	none
N#Cc1c(N)nc(SCc2ccccn2)c(C#N)c1-c1cccs1	none
CCOc1ccc(C(=O)c2ccncc2)cc1	CYP2C9 inhib 75, CYP2C19 inh 87
CC(C)(C)C(=O)NC(=S)Nc1sc2c(c1C#N)CCCCC2	none (no result: CYP2C9 inhib, CYP2C9 activ, CYP2C19 inh, CYP2C19 activ, MRP resist rev)
CCOC(=O)C1=C(C)OC(N)=C(C#N)C1c1cc(OC)c2c(c1)OCO2 (configuration not stated)	CYP2C9 inhib 66, CYP2C19 inh 84
CC(C)(C)NC(=O)c1cccc(NC(=O)c2cccc(O)c2)c1	none (no result: MRP resist rev)
